Data as given in PubChem BioAssay (Tox21).
Inconclusive results are not listed. The source made the active and inactive calls. The call rests on the fitted dose curve; in most records, active means well fitted curve in the direction sought with a large enough effect in the repeat runs; inconclusive means weak or mixed curves; inactive means no such curve, though single readings can be large; an effect the other way counts as inactive or inconclusive.

Legend:
[1] = A CellTox Green Cytotoxicity Assay to monitor cytotoxicity in HepG2 cells - 16 hour (AID 1224876); further: nearly all actives have a fitted effect of over 45% in size; further: potency means the concentration at half of the fitted maximal effect
In short: (§1)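 Read-out is fluorescence of a cyanine dye excluded from live cells that stains DNA of dead HepG2 cells, with signal proportional to cytotoxicity. Plates were read at 0, 8, 16, 24, 32 and 40 h after compound addition.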

[2] = qHTS RealTime-Glo MT Cell Viability Assay in HepG2 cells - 32 hour (AID 1224877); further: nearly all actives have a fitted effect of over 55% in size
In short: (§2)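 Cell number in HepG2 cultures estimated from NanoLuc luminescence generated by metabolic reduction of a prosubstrate by living cells. The homogeneous, nonlytic format allowed repeated reads at 0, 8, 16, 24, 32 and 40 h of compound exposure.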

[3] = A CellTox Green Cytotoxicity Assay to monitor cytotoxicity in HepG2 cells - 24 hour (AID 1224878); further: nearly all actives have a fitted effect of over 45% in size; further: potency means the concentration at half of the fitted maximal effect
In short: as §1

[4] = A CellTox Green Cytotoxicity Assay to monitor cytotoxicity in HepG2 cells - 40 hour (AID 1224879); further: nearly all actives have a fitted effect of over 40% in size; further: potency means the concentration at half of the fitted maximal effect
In short: as §1

[5] = A CellTox Green Cytotoxicity Assay to monitor cytotoxicity in HEK293 cells - 32 hour (AID 1224881); further: nearly all actives have a fitted effect of over 40% in size
In short: (§3)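 Nonlytic real-time cytotoxicity: HEK293 + CellTox Green reagent plated, 5 h preincubation, pintool compound addition (23 nL in DMSO), 37 C for 40 h, fluorescence measured at successive time points.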

[6] = A CellTox Green Cytotoxicity Assay to monitor cytotoxicity in HepG2 cells - 32 hour (AID 1224883); further: nearly all actives have a fitted effect of over 50% in size; further: potency means the concentration at half of the fitted maximal effect
In short: as §1

[7] = A CellTox Green Cytotoxicity Assay to monitor cytotoxicity in HEK293 cells - 8 hour (AID 1224884); further: nearly all actives have a fitted effect of over 35% in size
In short: as §3

[8] = qHTS RealTime-Glo MT Cell Viability Assay in HepG2 cells - 16 hour (AID 1224885); further: nearly all actives have a fitted effect of over 50% in size
In short: as §2

[9] = qHTS RealTime-Glo MT Cell Viability Assay in HEK293 cells - 0 hour (AID 1224880); further: top concentration of the series differs between compounds; nearly all actives have a fitted effect of over 45% in size
In short: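 Cells were seeded together with NanoLuc luciferase and a prosubstrate that viable cells reduce to a luciferase substrate. After a 5 h incubation at 37 C/5% CO2, compounds were added and luminescence was measured repeatedly during 40 h of treatment.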

[10] = A CellTox Green Cytotoxicity Assay to monitor cytotoxicity in HepG2 cells - 0 hour (AID 1224882); further: nearly all actives have a fitted effect of over 35% in size
In short: as §1

Measured: Potency

OC[C@@H](O)C(O)[C@@H](O)CO (some centres undefined)
not listed: [9] | [10]
inactive: all other assays above

C=CCCCCCCCC
not listed: [9] | [10]
inactive: all other assays above

OCC1(CO)COCOC1
not listed: [3] | [6]
inactive: all other assays above

CO[C@@]1(NC(=O)Cc2cccs2)C(=O)N2C(C(=O)O)=C(COC(N)=O)CS[C@@H]21
not listed: [2]
inactive: all other assays above

C#CCN[C@@H]1CCc2ccccc21
not listed: [9]
inactive: all other assays above

CCC(C)C(C)=O (centres undefined)
not listed: [9]
inactive: all other assays above

CCCCCCCCCCOC(C)=O
not listed: [9]
inactive: all other assays above

CC(N)CCCC(C)(C)O (centres undefined)
not listed: [9]
inactive: all other assays above

CCCCOC(=O)C(C)O (centres undefined)
not listed: [9]
inactive: all other assays above

CC(C)NC(=O)c1ccc(C=O)cc1
not listed: [9] | [10]
inactive: all other assays above

ONc1ccccc1
not listed: [2]
inactive: all other assays above

CC(=O)OCC(=O)Nc1cc(C#N)cc(NC(=O)COC(C)=O)c1Cl
not listed: [9]
inactive: all other assays above

CC(=O)OC(C)=O
not listed: [9]
inactive: all other assays above

CCNC(=O)NCc1cccc(Cl)c1
not listed: [9]
inactive: all other assays above

N#CCC(=O)NN
not listed: [9]
inactive: all other assays above

O=NN(CCCl)C(=O)NC1CCCCC1
not listed: [2]
inactive: all other assays above

O=C=NCC1CCCC(CN=C=O)C1 (centres undefined)
not listed: [2]
inactive: all other assays above

O=C[O][Al]([O]C=O)[O]C=O
not listed: [7] | [9]
inactive: all other assays above

C[C@H]1[C@@H](c2ccccc2)NC(=O)N1C
not listed: [2]
inactive: all other assays above

OCC(O)CN1CCN(c2ccccc2)CC1 (centres undefined)
not listed: [9]
inactive: all other assays above

CCCc1ccc(O)cc1
not listed: [3] | [4] | [6]
inactive: all other assays above

O=Cc1ccccc1Cl
inactive: [1] | [2] | [3] | [4] | [6] | [8]

CC12CCC(C1)C(C)(C)C2O (centres undefined)
active: [1] 1.95 µM | [3] 2.19 µM | [4] 2.19 µM | [6] 2.19 µM
inactive: [2] | [10] | [8]

CCc1occc(=O)c1O
not listed: [2]
inactive: all other assays above

Nc1nc(-c2ccccc2)c(Br)c(=O)[nH]1
not listed: [3]
inactive: all other assays above

CC(C)NCC(O)c1ccc2ccccc2c1 (centres undefined)
not listed: [2]
inactive: all other assays above

CN(C)CCCO[C@@H]1[C@H]2OC(C)(C)O[C@H]2O[C@@H]1C(O)CO (some centres undefined)
not listed: [9]
inactive: all other assays above

CC(=O)O[Si](C)(OC(C)=O)OC(C)=O
not listed: [9]
inactive: all other assays above

CC1(C)Oc2ccc(C#N)cc2[C@@H](N2CCCC2=O)[C@@H]1O
not listed: [9]
inactive: all other assays above
